Test results taken from ChEMBL document CHEMBL3988442, “University of Dundee, Small-Polar-MMV Screening Library” (2021).
Out of some 69,000 compounds screened, about 950 (1.4%) showed an effect of 50% or more. What follows is part of a selection rich in strong results, with near analogues and random picks from the rest.

These molecules were tested on Mycobacterium tuberculosis (assay: Cornell M. t heat shock assay; further: in the data most compounds retested in dose-response had high values).
Assay type: functional, organism-based
Parameters: dose or concentration left out as unconfirmed
For CC(C)COC(C)C(=O)NCCNS(C)(=O)=O (stereo unspecified), the “Percent Effect” value was -20.75%. CCN1C(=O)CC(N(C)Cc2nc3ccccc3c(=O)[nH]2)C1=O (stereo unspecified) was tested, and the “Percent Effect” value was 16.93%. For O=C(CN1CCN(c2ccc3nncn3n2)CC1)NC1CCCCC1, the “Percent Effect” value was 57.46%. For COCCC(C)NS(=O)(=O)c1ccc(C)c(N(C)C)c1 (stereo unspecified), the “Percent Effect” value was 1.91%. CNC(=O)C1Cn2ccnc2C2(CCN(Cc3nccs3)CC2)O1.O=C(O)C(F)(F)F.O=C(O)C(F)(F)F (stereo unspecified) was tested, and the “Percent Effect” value was -22.49%. COc1cccc(N2Cc3nc(=O)n(Cc4cccc(F)c4)n3C2=O)c1 was tested, and the “Percent Effect” value was 19.15%. For Cc1ccccc1N1CCN(c2nc(N(C)C)nc3c2CCNC3)CC1, the “Percent Effect” value was 99.74%. CCn1nc(C)cc1C(=O)N1C[C@H]2CCC[C@@]2(COc2ccccn2)C1.O=C(O)C(F)(F)F was tested, and the “Percent Effect” value was -22.73%. CCOCC1CN(C(=O)c2cscn2)Cc2cn(C)nc21.O=C(O)C(F)(F)F (stereo unspecified) was tested, and the “Percent Effect” value was -37.83%. Cc1cccc(CN2C(=O)CCC23CCNCC3)n1.O=C(O)C(F)(F)F.O=C(O)C(F)(F)F was tested, and the “Percent Effect” value was -5.538%. With CCOc1nc2cccnc2n(CC(=O)NCCOC)c1=O the “Percent Effect” value was 5.103%. With c1ccc(OCCNCc2cccs2)nc1 the “Percent Effect” value was -4.17%. For CC(C)CN1CC[C@@H]2[C@H](CC1)N(S(C)(=O)=O)CCS2(=O)=O.O=C(O)C(F)(F)F, the “Percent Effect” value was -8.964%. In the case of CCc1nc(-c2ccnc(N3CCNCC3)n2)no1.Cl.Cl, the “Percent Effect” value is reported as -8.056%. For CCCc1nnc(C(=O)N(C)Cc2ccc(OC)cc2)o1, the “Percent Effect” value was -0.8003%. In the case of Cc1nc(C2CCNC2)nc2c1CCC(=O)N2C.Cl (stereo unspecified), the “Percent Effect” value is reported as 7.271%. With CN(C)C(=O)N1C[C@@H]2CC[C@H](C1)N(Cc1nnc(-c3ccccc3)o1)C2 the “Percent Effect” value was 16.99%. For Cl.Cl.Cn1cc(C(=O)NCc2cncc3c2CCNC3)cn1, the “Percent Effect” value was -18.1%. With Cc1cc(N(C)Cc2c(C)noc2C)n2nc(C)c(C)c2n1 the “Percent Effect” value was -31.35%. For Cc1noc(C)c1C(=O)N1Cc2ncn(C)c2C(COCC(C)C)C1.O=C(O)C(F)(F)F (stereo unspecified), the “Percent Effect” value was 10.61%. In the case of Cc1c(NCc2ccccc2C#N)cccc1S(=O)(=O)NC1CC1, the “Percent Effect” value is reported as 92.24%. In the case of CCCc1cncnc1N1CCC(NCc2ccc(O)cc2)CC1, the “Percent Effect” value is reported as -4.464%. With CC1(c2ccccc2)CCCN(Cc2nnc(-c3cccnc3)o2)C1 (stereo unspecified) the “Percent Effect” value was 31.3%. Cc1nnc(N2CCOC(C)(C(=O)N(C)C)C2)c2ccccc12 (stereo unspecified) was tested, and the “Percent Effect” value was 0.5691%. In the case of CC(C)CCN1C2(CCN(Cc3nccs3)C2)c2ccccc2S1(=O)=O.O=C(O)C(F)(F)F (stereo unspecified), the “Percent Effect” value is reported as 47.98%. With Cc1nc(C2(O)CCCNCC2)sc1CCOc1ccc(F)c(F)c1.Cl (stereo unspecified) the “Percent Effect” value was -9.071%. With Cc1ccc(-c2cn[nH]c2C2CCCN(c3ncccn3)C2)cc1 (stereo unspecified) the “Percent Effect” value was -0.9903%. For CNCCCNc1nc(C2CCCC2)nc2c1cnn2C, the “Percent Effect” value was -14.72%. In the case of Cc1cccn2cc(CN3CCCC(c4ccn[nH]4)C3)nc12 (stereo unspecified), the “Percent Effect” value is reported as 23.59%. For Cc1cccc(CN2CCCC2c2cccc(CCC(=O)O)n2)c1 (stereo unspecified), the “Percent Effect” value was -20.44%. COc1ncc(CN(CCN(C)C)Cc2ccc(C)s2)cn1 was tested, and the “Percent Effect” value was -3.645%. In the case of CCOC1COC2(CCN(C(=O)c3cccc(C)n3)CC2)C1.O=C(O)C(F)(F)F (stereo unspecified), the “Percent Effect” value is reported as 18.32%. In the case of CC(C)CN1C[C@H](COCc2ccccc2)Oc2ncccc2C1=O, the “Percent Effect” value is reported as 61.32%. In the case of CS(=O)(=O)N1C[C@H]2C[C@H](C(=O)N3CCOCC3)[C@@H](C1)O2, the “Percent Effect” value is reported as 9.276%. O=C(Cc1ccsc1)N1CCC(n2nc(-c3ccco3)ccc2=O)CC1 was tested, and the “Percent Effect” value was 50.48%. In the case of CCn1c(CN(C)C)nnc1C1CCN(c2ccnc(C)c2)CC1, the “Percent Effect” value is reported as 105.5%. Cc1noc([C@@H]2CC[C@@H]3[C@@H](CCN3S(=O)(=O)c3ccccc3)O2)n1 was tested, and the “Percent Effect” value was -26.97%. In the case of CC(C)NC(=O)N1CCC2(CCC(=O)N2CCN(C)C)CC1.O=C(O)C(F)(F)F, the “Percent Effect” value is reported as -12.81%. With O=C(c1ccccn1)N1CCc2c(nc(-c3ccncc3)[nH]c2=O)C1 the “Percent Effect” value was -10.2%. COC(=O)c1ccc(CN[C@@H]2COC[C@H]2Cc2cc(C)no2)cc1.O=C(O)CC(O)(CC(=O)O)C(=O)O was tested, and the “Percent Effect” value was -21.34%. COc1ccc(CN2CCCC(N3CCCC3)C2)cc1Cn1cncn1 (stereo unspecified) was tested, and the “Percent Effect” value was -42.58%. For CNC(=O)[C@H]1C[C@@H]2CN(Cc3cccnc3OC)C[C@@H]2N1C(C)=O.O=C(O)C(F)(F)F.O=C(O)C(F)(F)F, the “Percent Effect” value was -6.106%. In the case of Cc1ccc(S(=O)(=O)c2ncccc2CN2CCOCC2)cc1, the “Percent Effect” value is reported as -21.96%. CNC(=O)CN1CC[C@H]2CN(C(=O)c3cc[nH]n3)C[C@H]2C1.O=C(O)C(F)(F)F was tested, and the “Percent Effect” value was 6.516%. For O=C(O)C(F)(F)F.O=C(O)C(F)(F)F.c1ccc(CO[C@@H]2CC[C@H]3[C@H]2OCCN3Cc2ccsc2)nc1, the “Percent Effect” value was -28.68%. For Cc1cc(C)cc(CNC(C)c2c(C)nn(C)c2C)c1 (stereo unspecified), the “Percent Effect” value was -33.33%. In the case of Cc1cccc(C2CCCN2S(=O)(=O)N(C)C)n1 (stereo unspecified), the “Percent Effect” value is reported as -7.65%. With CCN1CCC(CC(=O)NCC(O)c2cccc(OC)c2)CC1 (stereo unspecified) the “Percent Effect” value was 93.38%. With COc1ccccc1N1CCC(CNCc2cccc(OC)c2OC)C1 (stereo unspecified) the “Percent Effect” value was 81.84%. With Cc1cc(C(=O)Nc2cc(C3CC3)n[nH]2)c2c(C)nn(C)c2n1 the “Percent Effect” value was 28.31%. For O=C(CCn1cc(Cl)cn1)N1C[C@@H]2CC[C@H](C1)N(Cc1ccccn1)C2, the “Percent Effect” value was 7.885%. In the case of COc1cc(C(=O)N(C)C)ccc1NC(=O)c1ccsc1, the “Percent Effect” value is reported as -21.05%. For N#Cc1cccc(CN2CCn3cc(Cn4cccn4)nc3C2)c1.O=C(O)C(F)(F)F.O=C(O)C(F)(F)F, the “Percent Effect” value was -31.57%. In the case of COc1cc(C(=O)NCc2ccc3c(c2)CCCN3C)cc(OC)c1Br, the “Percent Effect” value is reported as -0.1722%. For COc1ccc(C(C)=O)cc1CN1CCn2cccc2C1C (stereo unspecified), the “Percent Effect” value was 9.9%. Cc1noc(NC(=O)c2ccc(Br)o2)n1 was tested, and the “Percent Effect” value was -6.271%. In the case of O=C(O)c1cccc(CN2CCCC(c3ccn[nH]3)C2)c1 (stereo unspecified), the “Percent Effect” value is reported as -8.776%. For COCCN1CCN(CCS(=O)(=O)C(F)(F)F)CC1C (stereo unspecified), the “Percent Effect” value was 105.5%. CN(Cc1ccsc1)c1nc(-c2ccccn2)nc2c1CCNCC2 was tested, and the “Percent Effect” value was 90.45%. With CS(=O)(=O)NC[C@@H]1OC[C@H]2CN(Cc3ccccc3)CC[C@H]21.O=C(O)C(F)(F)F the “Percent Effect” value was 25.84%. In the case of Cc1nc(CN(C)C2CCN(Cc3nc4ccccc4n3C)C2)no1 (stereo unspecified), the “Percent Effect” value is reported as 69.83%. In the case of O=C(O)C(F)(F)F.O=C([C@H]1C[C@H]2OCC[C@H]2N(CC2CCOCC2)C1)N1CCCCO1, the “Percent Effect” value is reported as -2.02%. CC(C(=O)NN1CCOCC1)n1nc(C(F)(F)F)c(Cl)c1C1CC1 (stereo unspecified) was tested, and the “Percent Effect” value was -25.21%. For CC(C)n1cnnc1CN(C)Cc1cnc(-c2ccccn2)nc1, the “Percent Effect” value was 32.7%. For CCc1cnc(N2CCC3(CC2)CN(c2cccnc2)C(=O)CO3)nc1.O=C(O)C(F)(F)F, the “Percent Effect” value was -15.98%. In the case of O=C(O)C(F)(F)F.O=C(c1cccnc1)N1CCC2(CCN(C(=O)N3CCCC3)CC2)C1, the “Percent Effect” value is reported as 2.065%. Cn1ccc(C(=O)N2CCC[C@]3(C[C@@H](OCc4ccccn4)CO3)C2)n1.O=C(O)C(F)(F)F was tested, and the “Percent Effect” value was -3.608%. With Fc1ccc2[nH]c(C3CCCN3CCc3ccccn3)nc2c1 (stereo unspecified) the “Percent Effect” value was 61.35%. For CCOC1COC2(CCN(Cc3cccnc3OC)CC2)C1.O=C(O)C(F)(F)F.O=C(O)C(F)(F)F (stereo unspecified), the “Percent Effect” value was 16.61%. In the case of O=C(O)C(F)(F)F.O=C(c1cc(C2CC2)on1)N1C[C@@H]2COC[C@]2(COc2cccnc2)C1, the “Percent Effect” value is reported as 24.08%. COCCCN(Cc1cc(O)nc2ccccc12)C(=O)NC(C)C was tested, and the “Percent Effect” value was -0.9795%. With CN1CCS(=O)(=O)[C@@H]2CCN(C(=O)CC(C)(C)C)CC[C@@H]21.O=C(O)C(F)(F)F the “Percent Effect” value was -1.789%. COc1ccnc(N2Cc3cnc(C(C)(C)C)nc3C2)n1 was tested, and the “Percent Effect” value was 14.25%. With Cn1cc(CN2CCCC23CCN(C(=O)c2ccccn2)CC3)cn1.O=C(O)C(F)(F)F the “Percent Effect” value was -28.64%. For Cc1cc(C(=O)NCc2ccco2)nn1C, the “Percent Effect” value was 12.62%. In the case of COCCn1cc2c(n1)C(CNCc1nccs1)OCC2.O=C(O)C(F)(F)F.O=C(O)C(F)(F)F (stereo unspecified), the “Percent Effect” value is reported as -27.8%. In the case of CCCc1nc(CN2CCCC(Cn3cncn3)C2)no1 (stereo unspecified), the “Percent Effect” value is reported as -9.9%. With CN(C)Cc1cc(C2CCCCN2S(=O)(=O)Cc2ccccc2)nn1C.Cl (stereo unspecified) the “Percent Effect” value was -25.85%. With CCn1nc(C)c(CN(Cc2ccccn2)Cc2ccccc2Cl)c1C the “Percent Effect” value was 58.2%. COc1ccc(-c2n[nH]cc2CNC2CCN(C3CC3)CC2)cc1.Cl was tested, and the “Percent Effect” value was -33.63%. For COc1ccc(CNC(Cc2ccsc2)c2ccc(C)cn2)cc1OC.Cl (stereo unspecified), the “Percent Effect” value was 97.07%. In the case of COc1cccc(-c2nc(CNC(C)Cn3cccn3)cs2)c1 (stereo unspecified), the “Percent Effect” value is reported as 89.4%. For CCn1cc(NC(=O)c2cccc(CN3C[C@@H](C)O[C@@H](C)C3)c2)nn1, the “Percent Effect” value was 87.48%. In the case of CC(=O)N1N=C(c2ccccc2)OC1C(=O)NCCN(C(C)C)C(C)C (stereo unspecified), the “Percent Effect” value is reported as 73.05%. With CC1CCN(c2ncc(-c3ccccc3F)c(-c3nccn3C)n2)CC1 the “Percent Effect” value was 17.54%. For C[C@@H]1CN(C(=O)c2ccc[nH]2)C[C@]12CCN(CCN1CCCC1)C2=O.O=C(O)C(F)(F)F, the “Percent Effect” value was 22.28%. Cc1nc(CN(C)C2CCN(Cc3nc4ccccc4s3)C2)no1 (stereo unspecified) was tested, and the “Percent Effect” value was -21.16%. With COc1ccc2[nH]cc(C(=O)CNc3nccs3)c2c1.I the “Percent Effect” value was 0.8623%. With CCN(CC)Cc1cn2c(n1)CN(C(=O)c1cc(C)on1)CC2.O=C(O)C(F)(F)F the “Percent Effect” value was -2.302%. With O=C(O)C(F)(F)F.O=C(c1ccco1)N1CCCC2(CCN(c3nncs3)C2)C1 (stereo unspecified) the “Percent Effect” value was 42.37%. CC(C)=CCN1C(=O)[C@H]2CC[C@@H]1CN(C(=O)CCc1n[nH]c(C)c1C)C2 was tested, and the “Percent Effect” value was -27.57%.
